From PubChem BioAssay
Values joined by “and” are separate entries in the source; they are usually repeats but may differ in a detail not shown here. Equal entries are not always repeated. Where a structure was tested more than once in an assay, its records may differ in their call. Active and inactive are the calls of the source. Unless noted, no stated cut-off is given here; in the data, active means inhibition above about 80%; inactive means the rest.

Key:
[1] = sensitizers of A549 cells to miR-34 induction, primary screen, imaging, A549 dox-inducible miR-34, nuclei and caspase counts (AID 1347080;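 active means compounds whose cell count with miR-34 switched on is under 0.7 times the count with it off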); conditions: A549 miR-34 inducible, Hoechst nuclei count, 48 h
[2] = survival rescue of mitochondrial mutant cells in low glucose, primary screen, MELAS cybrids, Rieske KO mouse fibroblasts, CellTiter-Glo (AID 1508586;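 active means mean z-score across replicates of 1.96 or higher in either the MELAS or the Rieske mutant cell line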;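 further: z relative to plate mean and SD of compound and empty wells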)
[3] = LFS_MB_P medulloblastoma growth inhibition, cell-based, chromothripsis tumors, cisplatin or BGB combos (AID 1671449); conditions: LFS_MB_P medulloblastoma cells;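 further: cells exposed for 96 hours; 0% = vehicle DMSO and 100% = killing by high DMSO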
[4] = HDN33 neuroblastoma growth inhibition, cell-based, chromothripsis tumors, cisplatin or BGB combos (AID 1671450); conditions: HDN33 neuroblastoma cells, stronger effect = higher value;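 further: cells exposed to compound for four days; 0% = vehicle DMSO and 100% = cell killing by high DMSO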
[5] = ICB984 medulloblastoma cell growth inhibition, synergistic combos for chromothripsis tumors, cisplatin or BGB combos (AID 1671451; call rule not given here;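 further: cells exposed for 96 hours before readout; 0% = vehicle DMSO and 100% = killing by high DMSO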); conditions: ICB984 medulloblastoma cells, drug combinations, stronger effect = higher value
[6] = LFS_MB_1R medulloblastoma cell growth inhibition, synergistic combos for chromothripsis tumors, cisplatin or BGB combos (AID 1671452); conditions: LFS_MB_1R medulloblastoma cells, stronger effect = higher value;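 further: cells exposed for 96 hours before readout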
[7] = HTB85 osteosarcoma cell growth inhibition, synergistic combos for chromothripsis tumors, BGB or cisplatin IC20 combos (AID 1671453); conditions: HTB85 osteosarcoma cells, drug combinations, stronger effect = higher value;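 further: cells exposed for 96 hours before readout; 0% = vehicle DMSO and 100% = high DMSO killing control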
[8] = CRL2098 osteosarcoma cell growth inhibition, synergistic combos for chromothripsis tumors, BGB or cisplatin IC20 combos (AID 1671454); conditions: CRL2098 osteosarcoma cells, drug combinations, stronger effect = higher value;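 further: cells exposed for 96 h before readout; 0% = vehicle DMSO and 100% = killing by high DMSO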
[9] = HD-MB03 medulloblastoma cell growth inhibition, synergistic combos for chromothripsis tumors, BGB or cisplatin IC20 combos (AID 1671455; in the data active means inhibition above about 83%;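 further: 0% = vehicle DMSO and 100% = high DMSO as cytotoxic control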); conditions: HD-MB03 medulloblastoma cells, stronger effect = higher value
[10] = UWB1.289 ovarian carcinoma cell growth inhibition, synergistic combos for chromothripsis tumors, BGB or cisplatin combos (AID 1671456); conditions: UWB1.289 ovarian carcinoma cells, stronger effect = higher value;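 further: cells exposed to compound for four days; 0% = vehicle DMSO and 100% = killing by high DMSO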
[11] = LFS_MB_2R medulloblastoma cell growth inhibition, synergistic combos for chromothripsis tumors, cisplatin combos (AID 1671457); conditions: LFS_MB_2R medulloblastoma cells, stronger effect = higher value;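 further: cells exposed to compound for four days before readout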
[12] = MDA-MB-436 breast carcinoma cell growth inhibition, synergistic combos for chromothripsis tumors, BGB or cisplatin combos (AID 1671458; call rule not given here;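 further: cells exposed for 96 hours; 0% = vehicle DMSO and 100% = killing by high DMSO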); conditions: MDA-MB-436 breast carcinoma growth inhibition, drug combinations, stronger effect = higher value
[13] = UWB1.289_BRCA1 ovarian cancer growth, cell-based, BGB or cisplatin combinations (AID 1671459); conditions: UWB1.289 BRCA1 ovarian carcinoma, drug combinations, stronger effect = higher value
[14] = human astrocyte viability loss, single and combined drugs, cytotoxicity control for chromothriptic childhood tumor combination screen, cell-based, BGB or cisplatin IC20 combos (AID 1671460); conditions: Human astrocytes, drug combinations, stronger effect = higher value;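 further: cells exposed to compounds for 96 hours before viability readout; 0% = vehicle and 100% = killing control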
[15] = growth inhibition of BT084 medulloblastoma cells, cell-based, ICGC_MB145, cisplatin and BGB IC40 combos (AID 1671461); conditions: drug combinations, stronger effect = higher value;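 further: cells exposed to drugs for 96 hours; 0% = vehicle DMSO and 100% = high DMSO full killing control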
[16] = growth inhibition of RCMB18 medulloblastoma cells, cell-based, cisplatin and BGB IC40 combos (AID 1671462); conditions: stronger effect = higher value;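 further: cells exposed to compound for four days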
[17] = growth inhibition of CRL1545 osteosarcoma cells, cell-based, cisplatin and BGB IC20 combos (AID 1671464); conditions: stronger effect = higher value;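 further: cells exposed to compound for 96 hours before readout; 0% = vehicle DMSO and 100% = high DMSO killing control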
[18] = hESC survival regulators, cell-based (AID 493140; call rule not given here;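 further: cells exposed to compounds for four days before counting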); conditions: human embryonic stem cell survival screen; stronger effect = higher value
[19] = liver-stage malaria parasite growth inhibition, primary screen, cell-based, HepG2, luciferase luminescence, HepG2 viability (AID 624349; in the data active means parasite load remaining mostly below about 12%, no sharp cut-off; inactive means mostly above about 10%;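 further: 100% = mean of DMSO negative control wells on the same plate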); conditions: P. berghei liver stage in HepG2, luciferase luminescence, concentration not given here; parasite load remaining: stronger effect = lower value; viability: measured here: HepG2 viability without parasites
[20] = stronger effect = lower value, cell number ratio, induced over uninduced
[21] = measured here: relative caspase fold change +Dox/-Dox
[22] = measured here: total cells with miR-34 induction, stronger effect = lower value
[23] = measured here: total cells without miR-34 induction
[24] = MELAS cybrid survival, CellTiter-Glo 48 h, stronger effect = higher value
[25] = Rieske KO mouse fibroblast survival, CellTiter-Glo 72 h
[26] = measured here: combination with BGB IC40, at 0.05 µM
[27] = measured here: with BGB IC20 combination, at 0.5 µM
[28] = measured here: with cisplatin IC20 combination, at 0.5 µM
[29] = measured here: combination with cisplatin, at 0.5 µM
[30] = measured here: combination with cisplatin, at 5 µM

Question: What does the source list for `COc1ccc(CC(N)C(=O)NC2C(CO)OC(n3cnc4c(N(C)C)ncnc43)C2O)cc1` (configuration not stated)?
Answer: fold change [1, 20]: 1 (inactive); fold change [1, 21]: 0.403; cell count [1, 22]: 798; cell count [1, 23]: 796; z-score [2, 24]: -0.998 (inactive); z-score [2, 25]: -2.06; inhibition ([3]; at 0.5 µM, stronger effect = higher value): -25.1% (inactive) and 6.28% (inactive); inhibition ([3]; measured here: combination with BGB IC20, at 0.005 µM): 7.23% and -8.63%; inhibition ([3]; measured here: combination with BGB IC40, at 0.005 µM): -30.8% and -22.1%; inhibition [3, 26]: -25.1% and 4.36%; inhibition ([3]; measured here: combination with cisplatin, at 0.5 µM, stronger effect = higher value): -20.6% and 32.4%; inhibition ([3]; measured here: combination with cisplatin, at 5 µM, stronger effect = higher value): 120% and 124%; inhibition ([4]; BGB combo, at 5 µM): 100% and 99.9%; inhibition ([4]; at 0.5 µM): 75.5% (inactive) and 96.4% (active); inhibition ([4]; cisplatin combo, at 5 µM): 99.9% and 100%; inhibition [4, 27]: 78.8% and 94.9%; inhibition [4, 28]: 74% and 96.7%; inhibition ([4]; single agent, at 5 µM): 99.9% and 100%; inhibition ([5]; BGB IC20 combo, at 0.005 µM): 14.3% and 49.6%; inhibition ([5]; BGB IC40 combo, at 0.005 µM): 37% and 55.6%; inhibition ([5]; BGB IC40 combo, at 0.05 µM): 100%; inhibition ([5]; at 0.5 µM): -26.8% (inactive) and -23.9% (inactive); inhibition ([5]; cisplatin combo, at 0.05 µM): 101% and 100%; inhibition ([5]; cisplatin combo, at 0.5 µM): -24.2% and -19.9%; inhibition ([5]; cisplatin combo, at 5 µM): -8.56% and -29.6%; inhibition ([5]; measured here: 5 uM single agent, at 5 µM): -9.41% and -1.15%; inhibition ([6]; at 0.5 µM): 31.4% (inactive) and 64.5% (inactive); inhibition [6, 26]: 0.687% and -51.1%; inhibition [6, 29]: 59.4% and 79.7%; inhibition [6, 30]: 102% and 99%; inhibition ([7]; at 0.5 µM): 82.9% (active) and 95.9% (active); inhibition ([7]; measured here: with BGB IC20, at 0.5 µM): 84.1% and 96.2%; inhibition ([7]; measured here: with BGB IC20, at 5 µM): 100%; inhibition ([7]; measured here: with cisplatin IC20, at 0.5 µM): 80.8% and 96.9%; inhibition ([7]; measured here: with cisplatin IC20, at 5 µM): 99.9% and 100%; inhibition ([7]; single agent, at 5 µM): 100%; inhibition ([8]; at 0.5 µM): 56.1% (inactive) and 91.8% (active); inhibition ([8]; measured here: combination with BGB at IC20, at 0.5 µM): 67.8% and 88.9%; inhibition ([8]; measured here: combination with cisplatin at IC20, at 0.5 µM): 54.9% and 94.1%; inhibition ([9]; at 0.5 µM): 87.7% (active) and 99.6% (active); inhibition ([9]; measured here: combo with BGB at IC20, at 0.5 µM): 88.7% and 99.3%; inhibition ([9]; measured here: combo with cisplatin at IC20, at 0.5 µM): 91.5% and 99.7%; inhibition ([10]; at 0.5 µM): 50% (inactive) and 83.6% (active); inhibition ([10]; measured here: inhibition with BGB combination, at 0.05 µM): -13.6% and -16.5%; inhibition ([10]; measured here: inhibition with cisplatin combination, at 0.05 µM): -12.2% and -18.5%; inhibition ([11]; at 0.5 µM): 29.8% (inactive) and 56.9% (inactive); inhibition [11, 29]: 55.5% and 77.6%; inhibition [11, 30]: 108% and 104%; inhibition ([12]; at 0.5 µM): 57.5% (inactive) and 76.7% (inactive); inhibition ([12]; measured here: BGB combination, at 0.5 µM): 54.4% and 71.5%; inhibition ([12]; measured here: BGB combination, at 5 µM): 97.5% and 96%; inhibition ([12]; measured here: cisplatin combination, at 0.5 µM): 53% and 76.1%; inhibition ([12]; measured here: cisplatin combination, at 5 µM): 98.3% and 97.8%; inhibition ([13]; BGB combination, concentration series, at 5 µM): 117% and 113%; inhibition ([13]; at 0.5 µM): 59% (inactive) and 95.4% (active); inhibition ([13]; cisplatin combination, concentration series, at 5 µM): 117% and 111%; inhibition ([14]; at 0.5 µM): 40.4% (inactive) and 94.2% (active); inhibition ([14]; measured here: combo with BGB IC20, at 0.5 µM): 44.5% and 93.9%; inhibition ([14]; measured here: combo with cisplatin IC20, at 0.5 µM): 14.8% and 91.4%; inhibition ([15]; at 0.5 µM): 25.7% (inactive) and 46.2% (inactive); inhibition ([15]; cisplatin combination, at 0.5 µM): 43% and 48.9%; inhibition ([15]; cisplatin combination, at 5 µM): 88.5% and 94%; inhibition ([15]; measured here: BGB IC40 combination 0.05 uM, at 0.05 µM): -4.12% and 46.7%; inhibition ([15]; single agent, at 5 µM): 105% and 104%; inhibition ([16]; at 0.5 µM): 33.4% (inactive) and 51.8% (inactive); inhibition ([16]; cisplatin combo, at 5 µM): 76% and 95.5%; inhibition ([16]; measured here: BGB IC40 combination, at 0.05 µM): -32% and 8.46%; inhibition [16, 29]: 49.2% and 73.8%; inhibition ([16]; single agent, at 5 µM): 95.9% and 95.4%; inhibition ([17]; at 0.5 µM): 86.2% (active) and 95.7% (active); inhibition [17, 27]: 92.5% and 96.5%; inhibition [17, 28]: 82.6% and 95.3%; inhibition ([17]; single agent, at 0.05 µM): -45.7% and -4%; inhibition ([17]; single agent, at 5 µM): 100% and 99.7%

Question: What does the source list for `CN[C@@H]1[C@H](O[C@H]2[C@H](O[C@@H]3[C@@H](O)[C@H](O)[C@@H](N=C(N)N)[C@H](O)[C@H]3N=C(N)N)O[C@@H](C)[C@]2(O)CO)O[C@@H](CO)[C@H](O)[C@H]1O`?
Answer: survival [18]: 13.1 (inactive); parasite load remaining [19]: 58.9% (inactive) and 103% (inactive); viability [19]: 51% and 87.7%; fold change [1, 20]: 0.925 (inactive); fold change [1, 21]: 1.1; cell count [1, 22]: 9160; cell count [1, 23]: 9910; z-score [2, 24]: -0.905 (inactive); z-score [2, 25]: -0.0139

Question: With `CNc1ncnc2c1ncn2[C@@H]1O[C@H](CO)[C@@H](O)[C@H]1O` as the molecule, how does the survival [18] read?
Answer: 5.42 (inactive)

Question: And the parasite load remaining [19]?
Answer: 23.9% (inactive) and 70.7% (inactive)

Question: What about the viability [19] of the same molecule?
Answer: 132% and 78.2%

Question: What about the fold change [1, 20] of the same molecule?
Answer: 0.829 (inactive)

Question: And the fold change [1, 21]?
Answer: 1.48

Question: And the cell count [1, 22]?
Answer: 7800

Question: And the cell count [1, 23]?
Answer: 9420

Question: And the z-score [2, 24]?
Answer: 0.118 (inactive)

Question: And the z-score [2, 25]?
Answer: -0.237
